Assay outcomes: PubChem BioAssay, several laboratories
LMP1 NFkB inh: reduces LMP1-driven NF-kappaB luciferase signal. LMP1-induced NF-kappaB luciferase reporter cells, luminescence. inhibition, % at 12.5 µM. actives 0.69% (n = 350,000); in the data active = inhibition above about 41%
TROY signal inh: blocks TROY-dependent signaling in reporter cells; actives 0.98% (n = 360,000); Q293 LMP1-TROYcd NF-kB luciferase reporter, 4 h; inhibition, % at 10 µM; AID 1347056;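 active = compounds whose plate-normalised and pattern-corrected inhibition of the luciferase reporter signal at the single screening dose is 50% or more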
Peg3 prom inh: Peg3 promoter activity inhibition. HeLa PEG-Prom luciferase reporter, luminescence, overnight. inhibition, % at 20 µM. actives 1.7% (n = 360,000). AID 588405;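 active = inhibition of at least 50% at 20 µM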
Shn3 3UTR inh: inhibitors of Schnurri-3 3'UTR reporter in osteoblasts; AID 588674; Clone20 osteoblast Shn3 3'UTR firefly luciferase, 24 h; inhibition, % at 12.5 µM; actives 0.52% (n = 360,000);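 active = mean inhibition of at least 75% with every replicate also reaching 75%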
TWEAK-Fn14 inh: TWEAK-Fn14 signaling inhibition; TWEAK-stimulated Fn14 reporter cells, luciferase luminescence, 8 h; inhibition, % at 10 µM; actives 2% (n = 360,000); in the data active = inhibition above about 50%
MITF TRPM1 inh: inhibitors of MITF-driven TRPM1 promoter in melanoma cells | AID 488899 | SK-MEL-5 TRPM1 promoter luciferase, 24 h | inhibition, % at 12.5 µM | actives 0.83% (n = 330,000);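 active = mean inhibition across replicates of 60% or more, whatever share of single replicates reaches that level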
Large screens that a line does not name were inactive. In the library only some 4.1% were active in any assay of this set; here they are far more common.

Cc1cccc(CCNC(=O)Cn2ncc3c([nH]c4ccccc43)c2=O)c1	none
COC(=O)c1ccccc1OCCCOc1ccc(C=O)cc1OC	TWEAK-Fn14 inh 53.2
CC(=NNC(=S)N1CCCCC1)c1cccc(C)n1	LMP1 NFkB inh 68.6
COc1ccc(-c2csc(NC(C)c3nc4cc(Cl)c(Cl)cc4n3CCCO)n2)cc1 (stereo not drawn)	TROY signal inh 55
O=C(CCSc1ccccc1)Nc1nc2c(s1)COc1ccccc1-2	Peg3 prom inh 54
COc1ccc(-n2c(C)cc(C(=O)Cn3nnc4ccccc4c3=O)c2C)cc1	none
COCCNc1nc(NCc2cccc(OC)c2OC)c2sccc2n1	none (no result: LMP1 NFkB inh, MITF TRPM1 inh)
Cc1cc(-c2ccccc2)n2ncc(-c3ccccc3)c2n1	TROY signal inh 73.6, TWEAK-Fn14 inh 88.8
O=C(c1ccccc1)c1ccc(CN2C(=O)c3ccccc3C2=O)o1	none
NC(=O)c1ccc(-c2nnn(CC(=O)N(C3CCCC3)C3CCS(=O)(=O)C3)n2)cc1 (stereo not drawn)	none
Cc1cc(=O)[nH]c(N=N/C(=N/Nc2ccccc2C)c2ccccc2)n1	LMP1 NFkB inh 50
O=C(Nc1cccc(-c2cn3ccccc3n2)c1)c1cc2ccccc2oc1=O	Peg3 prom inh 73
CN(C)c1ccc(C=C2C=CC=C2)cc1	TWEAK-Fn14 inh 62
COc1ccc2cc(-c3cc(C(=O)OCC(=O)NC4CCS(=O)(=O)C4)c4ccccc4n3)ccc2c1 (stereo not drawn)	LMP1 NFkB inh 50
Cc1nc2cc(N3CCCCC3)c(NC(=O)c3ccncc3)cc2c(=O)n1Cc1ccccc1	Peg3 prom inh 86
CN(c1ccc(OCC(=O)OCC(=O)Nc2ccc([N+](=O)[O-])cc2)cc1)S(=O)(=O)c1cccs1	none
C=C(C(=O)c1ccccc1)C(C)C(=C)C(=O)c1ccccc1	Peg3 prom inh 104, TWEAK-Fn14 inh 94 (no result: MITF TRPM1 inh)
Cc1ccc(OCCCNCCO)c(Br)c1	TWEAK-Fn14 inh 52.8
C/C(=N\NC(=O)c1cc(C)[nH]n1)c1cccs1	none
COC(=O)N/N=C/c1c(C)c(C(=O)c2ccc(F)cc2)n2ccccc12	none
Cc1cccc(N(Cc2cc(=O)[nH]c3ccccc23)C(=O)CCl)c1	Peg3 prom inh 94.8, TWEAK-Fn14 inh 86.5, MITF TRPM1 inh 76.3
C=CCN1C(=O)/C(=C/c2ccc(OC(C)=O)c(OCC)c2[N+](=O)[O-])SC1=S	TWEAK-Fn14 inh 60
CCc1ccc2oc(C(=O)NC3CCS(=O)(=O)C3)cc(=O)c2c1 (stereo not drawn)	none
COc1ccc(Br)cc1/C=C/C(=O)Nc1ccc2ccccc2c1	none
CCC(C)NC(=O)C1CCN(S(=O)(=O)c2cc([N+](=O)[O-])ccc2Cl)CC1 (stereo not drawn)	none
O=[N+]([O-])c1cccnc1S(=O)(=O)c1ccccc1	Peg3 prom inh 82.4, Shn3 3UTR inh 97.7, TWEAK-Fn14 inh 95.1
CCOC(=O)c1nn(-c2ccc(Cl)cc2C)ccc1=O	none
COc1cccc(C(=O)/C=C/c2ccc(N3CCCCC3)c([N+](=O)[O-])c2)c1	Peg3 prom inh 66
COc1cccc(Sc2nc(-c3ccccc3)ncc2S(C)(=O)=O)c1	TROY signal inh 71.1, TWEAK-Fn14 inh 90.7 (no result: MITF TRPM1 inh)
CN(CCCN1CCCCC1)C(=O)c1cc(COc2ccc(F)cc2F)on1	none
O=C(CCl)NNC(=O)c1c(O)c2ccccc2[nH]c1=O	Peg3 prom inh 58
Cc1ccccc1C(=O)O/N=C(\N)c1ccncc1	LMP1 NFkB inh 56
COC(=O)c1sccc1NS(=O)(=O)c1ccccc1[N+](=O)[O-]	none
COc1cccc(-c2nnc(-c3ccco3)o2)c1	none
FC(F)Sc1ccc(NC(=S)N2CCN(c3ccccn3)CC2)cc1	TWEAK-Fn14 inh 56
CC1(C(=O)Nc2ccc3c(c2)OCO3)CCN1C(=O)c1ccco1 (stereo not drawn)	none (no result: LMP1 NFkB inh, MITF TRPM1 inh)
Cc1ccc(C(=O)Oc2cc(C)n(C)c(=O)c2)cc1	TWEAK-Fn14 inh 54
COc1ccc(CC(N)c2csc(NC(=O)c3cc(C(C)(C)C)oc3C)n2)cc1 (stereo not drawn)	Peg3 prom inh 99 (no result: LMP1 NFkB inh, MITF TRPM1 inh)
Cc1coc2c(C)c3oc(=O)cc(-c4ccccc4)c3cc12	Peg3 prom inh 74
O=C(c1ccco1)N1CCN(Cc2cc(=O)c(OCc3c(F)cccc3Cl)co2)CC1	none
c1ccc(-c2nn(-c3ccccc3)[n+](-c3ccccc3)n2)cc1	MITF TRPM1 inh 62.4
COc1ccc(C2NN=C(c3c[nH]c4ccccc34)C2O)cc1 (stereo not drawn)	none
CCn1c2ccccc2c2cc(CNCc3ccc(OC)cc3OC)ccc21	Peg3 prom inh 114
COc1ccc(C(=O)NCc2ncccc2C)cc1OC1CCN(C(C)=O)CC1	none
CCOC(=O)c1c(C)n(C)c2ccc(OCC(O)CN3CCN(C)CC3)cc12 (stereo not drawn)	none
Cc1cc(=O)n2cn[nH]c2n1	none
COc1ccc(C(=O)NC2CCCCCC2)cc1S(=O)(=O)N1CCCc2ccccc21	none
O=C1N[C@@H](Cc2c[nH]c3ccccc23)COC(=O)[C@@H](Cc2ccc(F)cc2)CC/C=C/C[C@@H]1CC(=O)N(CCO)Cc1ccccc1	TWEAK-Fn14 inh 55
CC(=O)Nc1cc2nc(C)n(Cc3ccc([N+](=O)[O-])cc3)c2nc1C	none
COc1cc([N+](=O)[O-])cc(/C=N/NC(=O)C(O)(c2ccccc2)c2ccccc2)c1O	none
CC[C@@]1(c2cccc(C)c2)C(=O)N(C(=O)OC)N1C(=O)OC	none
CCC(=O)N1CCN(c2ccccc2NC(=O)COc2cc(C)ccc2C(C)C)CC1	Peg3 prom inh 52.0
COCCCNC(=O)c1ccc(S(=O)(=O)c2ccc(C)cc2)c(NC(C)=O)c1	none
CN(C)CCCN(C(=O)c1cc(-c2cccs2)nc2ccccc12)c1nc2c(F)cccc2s1	Peg3 prom inh 70.8
O=C(COc1ccccc1/C=C1\SC(=O)NC1=O)Nc1ccccc1	none
Cc1cc(N2CCN(C)CC2)ccc1NC(=O)c1ccc(-c2ccc(Cl)cc2)o1	TROY signal inh 80, Peg3 prom inh 90, TWEAK-Fn14 inh 94
COc1cccc(CC(NC(C)=O)C(=O)NC2CCN(C(=O)Nc3ccc(C)cc3)CC2)c1 (stereo not drawn)	none
NC(=Nc1nc(-c2ccccn2)cc2ccccc12)c1ccccn1	LMP1 NFkB inh 67, Shn3 3UTR inh 88, MITF TRPM1 inh 65
CC1(c2nc3ccccc3[nH]2)CCC(=O)N1Cc1ccc(F)cc1 (stereo not drawn)	none (no result: LMP1 NFkB inh, MITF TRPM1 inh)
Cn1c(=O)c2[nH]c(N=Nc3ccc(N)cc3N)nc2n(C)c1=O	LMP1 NFkB inh 51
NC(=S)c1csc(CCNC(=O)c2ccccc2)n1	none (no result: MITF TRPM1 inh)
CCC(=O)Nc1cc2nn(-c3ccccc3)nc2cc1Cl	TWEAK-Fn14 inh 52
C[C@@H]1CN([C@@H](C)CO)C(=O)c2cc(-c3ccccc3F)cnc2O[C@H]1CN(C)Cc1cccc(F)c1	none (no result: MITF TRPM1 inh)
Clc1ccc(-c2nc3nc4ccccc4nc3n2Cc2ccco2)cc1	TWEAK-Fn14 inh 59
C[n+]1c(/C=C/c2ccc3c(c2)OCO3)ccc2ccccc21	TROY signal inh 81, TWEAK-Fn14 inh 82
